The supplement of paper PMC6555819

Columns and labels:
Assay in all cases: PBM binding z-score (relative to random genomic background probes); higher = stronger binding; sequences stand for … in GC…GCGATTGACAGCGTAGAATGAAGG
[1] = tested on: RARb homodimer (NR concentration 270 nM)
Outline: (§1)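 Scanned fluorescence from custom Agilent 4×180K protein-binding microarrays was regression-normalized. Binding z-scores use random background probes as reference. Ligand-free nuclear receptor dimers were incubated on the arrays for 1 h and detected with antibodies against each partner (one per run).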

[2] = tested on: RARg:RXRa (NR concentration 270 nM, RXRa partner concentration 90 nM)
Outline: as §1

[3] = tested on: RARg homodimer (NR concentration 270 nM)
Outline: as §1

[4] = tested on: RXRa DBDmut IVT, anti-RXR (DBD mutation: RXRa K156A/R161A, NR concentration 90 nM)
Outline: as §1

[5] = tested on: RXRa homodimer (NR concentration 180 nM)
Outline: as §1

[6] = tested on: THRa:RXRa (NR concentration 90 nM, RXRa partner concentration 90 nM)
Outline: as §1

[7] = tested on: THRa homodimer (NR concentration 90 nM)
Outline: as §1

[8] = tested on: VDR homodimer (NR concentration 270 nM)
Outline: as §1

Row | Sequence | PBM binding z-score [1] | PBM binding z-score [2] | PBM binding z-score [3] | PBM binding z-score [4] | PBM binding z-score [5] | PBM binding z-score [6] | PBM binding z-score [7] | PBM binding z-score [8]
1 | CAAACTAGGTCACGAAAGTTCAAAGTCGAATGAC | 5 | 6.73 | 7.67 | 2.96 | 5.99 | 4.31 | 1.46 | 4.82
2 | AGTCAAAGTTCATCTAGGTAACGCAAGATATGCT | 3.95 | 5.4 | 6.01 | 4.76 | 4.57 | 3.08 | 0.274 | 5.06
3 | CGTCCAAGATCAATGCTAGGTCAGTGAAAGCATT | 2.31 | 1.93 | 1.33 | 0.097 | 0.272 | 1.75 | 0.486 | 0.299
4 | TATTGTAGATCAACAGGAGGTTAAGAAAGATCGA | 0.682 | 1 | 0.791 | -0.715 | 0.924 | 1.23 | -0.471 | 0.107
5 | GTACCAAGGTGAATAGGGCGTTGATGAGTAGGCG | 1.21 | 1.13 | 0.952 | -0.247 | 0.599 | 1.36 | 0.767 | 0.221
6 | AGAACGAGGGCAATGAGTTGATAACACGGGTGGC | 0.742 | 1.31 | 1.53 | 1.96 | 0.961 | 1.04 | -0.289 | 3.3
7 | GATACTGGGTCAGCTAGAGGCCAGAGTATGGAAA | 2.73 | 5.04 | 3.76 | -0.654 | 1.82 | 1.75 | -0.395 | 0.0442
8 | TCATATGGGTAATACAGGTGAAAGTCGGCATCTA | 0.197 | 0.414 | 0.489 | 0.75 | 0.794 | 0.846 | -0.109 | -0.42
9 | ACTATTAGTTGACTTAGGCCAACCGATACGACGC | 0.826 | 0.899 | 0.91 | 0.805 | 0.539 | 0.898 | 0.912 | 0.435
10 | TTACCAAGGCGAGCTGAGGTCGTTGATCCAACTC | 0.643 | 0.197 | -0.299 | 0.038 | 0.626 | 3.13 | 1.16 | 1.49
11 | CTTCCAAGGTCAAGGTCAGTGAAAGAGACTCGAA | 5.12 | 6.79 | 7.26 | 3.07 | 6.55 | 4.54 | 3.64 | 2.79
12 | TCTTGTAGCTCAAAGGTTAAGAAAGCCGAAGCCT | 1.26 | 1.16 | 0.435 | 0.364 | 1.82 | 1.05 | -0.771 | -0.151
13 | GGAACGAGGGCATTCGAGTTGATAGCGTGGCGAT | 0.509 | 0.892 | 1.16 | 3 | 0.583 | 3.13 | -0.46 | 3.6
14 | TCTCGTAGATCAAGCAGGTTAAGAAAGCCTGAGT | -0.357 | -0.372 | -0.369 | 0.598 | -0.0292 | 0.103 | -0.615 | -0.12
15 | CCTATTAGTTGACCATAGGGGCAACCGAAGCTCG | 1.3 | 0.669 | 0.729 | 0.6 | 0.362 | 0.842 | 0.596 | 0.581
16 | TCTTGTAGATCAGCAGGTAAAGAAAGCTGGCCAA | -0.48 | -0.342 | -0.709 | 0.623 | 0.124 | -0.108 | -0.515 | -0.431
17 | TCATAGAGGTAAAAGGTGAAAGTCGGTGTGGTAA | 1.72 | 2.5 | 0.912 | 1.01 | 4 | 1.97 | -0.0823 | -0.219
18 | AGAATGAGGTTATTAAGATCAGGGATTTGCGGTC | 0.902 | 1.19 | 1.05 | 1.96 | 1.76 | 2.29 | 0.681 | 1.2
19 | CAGACTAGGTCACAGAGGTCAAAGTCCGTGCGTA | 5.42 | 7.17 | 7.46 | 3.41 | 7.88 | 4.6 | 2.91 | 7.08
20 | CGAACTAGGTCATTGACAAGACAGTGAATAGTAA | 2.2 | 3.71 | 4.21 | 1.81 | 2.68 | 2.3 | 0.53 | 0.774
21 | AGAATGAGGTTATTAAGATCAGGGTATTGCGGTC | 0.948 | 1.09 | 0.753 | 1.79 | 1.62 | 2.17 | 0.854 | 1.29
22 | TCAAGTTGGTCACGGAGGTCACACACGACGGGTA | 4.54 | 4.9 | 4.56 | 1.53 | 4.68 | 3.72 | 2.55 | 3.44
23 | GGAACGACGGCAAGTTGATAGCAGAGTTTGATGG | -0.7 | -0.136 | -0.0502 | -0.124 | -0.0735 | -0.769 | -1.02 | -0.205
24 | ATCTCTAAGTAACAAGTTCAGTGAAAGAGAGGAC | 1.84 | 0.884 | 1.24 | 1.06 | 0.744 | 0.981 | 0.691 | 2.61
25 | TTACCAAGGTGTAGGTCGTTGATCCCTCTGTAGA | 0.426 | 0.051 | -0.436 | -0.0196 | 0.497 | 0.442 | 0.121 | 0.0922
26 | TAGCCTAGGTCATTCAGGAGCCAGTATAGAAAGC | 2.45 | 4.25 | 4.41 | 1.37 | 2.96 | 2.68 | 0.478 | 1.09

Row | Sequence | PBM binding z-score [1] | PBM binding z-score [2] | PBM binding z-score [3] | PBM binding z-score [4] | PBM binding z-score [5] | PBM binding z-score [6] | PBM binding z-score [7] | PBM binding z-score [8]
27 | GCTAGCAGGCCATTTGGGTCACTAAATGACGGGC | 1.76 | 0.89 | 1.18 | -0.318 | 0.776 | 1.68 | 0.196 | 0.0959
28 | CCTACTGGGCTAAAGGTCATTGATTCCAATGCTC | 4.22 | 4.96 | 4.27 | 1.17 | 5.21 | 3.15 | 0.533 | 2.18
29 | CCTAGCAGGCCAGGGTCACTGAAGCATTTCGCTT | 2.95 | 3.32 | 2.91 | 0.172 | 3.86 | 3.07 | 1.02 | 1.19
30 | CGAACTAGGTCATCCAGGACAATGAATACATTGA | 2.68 | 3.81 | 4.59 | 2.36 | 2.73 | 3.81 | 2.22 | 2.27
31 | ATCTCTAGGTGAAGATAGTTCAGTGAATGCAAAT | 1.19 | 1.16 | 1.27 | -0.299 | 0.687 | 1.24 | 0.00291 | 0.334
32 | CCGAGGAGGTTATGGGGCATTCAGGCAACGGTGA | 1.31 | 1.42 | 0.885 | 0.0755 | 1.95 | 1.25 | 0.438 | 0.25
33 | CTCGTAAGGTCGTGCTCAGGTGAGTATACCAAAC | 2.05 | 3.84 | 2.77 | 2.39 | 2.68 | 4.18 | 2.99 | 1.5
34 | TCAATGAGGTTAAAGATCAGGGAACGTGGCGTCG | 0.614 | 2.41 | 1.32 | 1.88 | 4.18 | 2.42 | 0.288 | 0.855
35 | TCTATTAGTTGAACGGCAACCGACGAGTCCGTTT | -0.12 | 0.0941 | -0.2 | 1.53 | 0.254 | -0.127 | 0.107 | 0.971
36 | TATCCAGGGTCAAAGGCCAGAGTACGAATGTCGA | 3.6 | 5.88 | 5.26 | 2.94 | 7.51 | 3.75 | 1.3 | 3.46
37 | CCTGCTAGGTCATGGTCAGCTCATCTACAGTATG | 3.46 | 3.88 | 4.57 | 1.95 | 2.65 | 3.24 | 1.26 | 0.458
38 | TATACAGGGTCATAGGCCAGAGTACGAATGTCGA | 3.08 | 5.43 | 4.72 | 2.94 | 6.27 | 3.5 | 0.758 | 3.52
39 | CGAACTATGTCAGAACAGGACAGTGAAGGATGAT | 0.293 | 0.443 | 0.879 | -0.123 | 0.167 | 0.953 | -0.106 | 0.0831
40 | CCTGCTAGGTCATGGTCAGTTAATCTACAGTATG | 3.11 | 4.04 | 5.07 | 2.12 | 3.12 | 3.23 | 1.57 | 0.435
41 | ACTAGTTGATCAGCTGAGGTCACACACAATTCGG | 4.17 | 3.71 | 3.35 | 1.75 | 3.94 | 4.3 | 4.96 | 4.13
42 | TGTCAAAGTTCAAAGGCAACGTAAGTATCCACAC | 3.66 | 5.59 | 5.84 | 4.29 | 5.06 | 2.12 | -0.708 | 4.02
43 | GCCACTGGGGCATCAGCAGGTTACCATAACTTAA | 0.865 | 0.714 | 0.439 | -0.45 | 0.212 | 0.803 | -0.0926 | -0.602
44 | CCTACCGGGCCATCAGGTCATTGATATCAACGTT | 2.68 | 2.12 | 2.18 | -0.283 | 1.28 | 3.19 | 3.37 | 1.78
45 | GGAACGAGGGCAAAGTTGATCGCATCTGTCGACG | 1.19 | 1.83 | 1.8 | 2.72 | 1.92 | 1.19 | -0.32 | 1.61
46 | AGAACGAGGGCACGCTGAGTTGGTAGCAGAGTAG | 1.01 | 1.69 | 2.37 | 1.55 | 1.19 | 1.56 | -0.105 | 0.953
47 | ATCGAAAGGTCGTGAGTTGAGTATACAGAAAGGC | 2.4 | 4.08 | 3.7 | 1.49 | 4.88 | 2.32 | 0.26 | 1.49
48 | CCTTACGGGTCAAGGTCATAGCACGGGTGGTACG | 4.87 | 6.23 | 6.45 | 2.02 | 7.01 | 4.18 | 3.42 | 3.71
49 | CTCCAAAGGTCGTGCTCAGGTGAGTATACCAAAC | 2.74 | 5.41 | 4 | 2.23 | 5.01 | 4.15 | 1.09 | 0.905
50 | ATCGAAAGGTCGAAGGTTAGTATACCCACCCGAA | 2.72 | 4.38 | 3.94 | 1.41 | 5.38 | 2.19 | 0.185 | 0.865
51 | GCTATTAGTTGAAAGGGCAATCGAATGATTCTCG | 1.55 | 0.91 | 0.806 | 0.718 | 1.12 | 0.487 | -0.359 | 0.123
52 | CCCACTGGGCCAAGGTCATTGATCAGTCAAAGCA | 3.19 | 3.57 | 3.06 | 0.687 | 3.2 | 3.3 | 2.16 | 3.07
